Measured values reported in paper PMC4336329 (PLoS ONE, 2015).
Hit rate of the full screen: of about 310,000 compounds, about 14,000 (4.5%) showed an effect of 50% or more. The effect is printed as a negative number. Only a selection was taken, and strong results are over-represented in it overall.

Molecular target: human ether-à-go-go-related gene (hERG) potassium channel (human, UniProt Q12809)
Test: primary screen, population patch clamp on CHO cells stably expressing hERG; higher = less effect of the substance
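Further: peak tail current of the secondary pulse compared with the same well before compound.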

human ether-à-go-go-related gene (hERG) potassium channel, sequence (Q12809 whole entry, looked up): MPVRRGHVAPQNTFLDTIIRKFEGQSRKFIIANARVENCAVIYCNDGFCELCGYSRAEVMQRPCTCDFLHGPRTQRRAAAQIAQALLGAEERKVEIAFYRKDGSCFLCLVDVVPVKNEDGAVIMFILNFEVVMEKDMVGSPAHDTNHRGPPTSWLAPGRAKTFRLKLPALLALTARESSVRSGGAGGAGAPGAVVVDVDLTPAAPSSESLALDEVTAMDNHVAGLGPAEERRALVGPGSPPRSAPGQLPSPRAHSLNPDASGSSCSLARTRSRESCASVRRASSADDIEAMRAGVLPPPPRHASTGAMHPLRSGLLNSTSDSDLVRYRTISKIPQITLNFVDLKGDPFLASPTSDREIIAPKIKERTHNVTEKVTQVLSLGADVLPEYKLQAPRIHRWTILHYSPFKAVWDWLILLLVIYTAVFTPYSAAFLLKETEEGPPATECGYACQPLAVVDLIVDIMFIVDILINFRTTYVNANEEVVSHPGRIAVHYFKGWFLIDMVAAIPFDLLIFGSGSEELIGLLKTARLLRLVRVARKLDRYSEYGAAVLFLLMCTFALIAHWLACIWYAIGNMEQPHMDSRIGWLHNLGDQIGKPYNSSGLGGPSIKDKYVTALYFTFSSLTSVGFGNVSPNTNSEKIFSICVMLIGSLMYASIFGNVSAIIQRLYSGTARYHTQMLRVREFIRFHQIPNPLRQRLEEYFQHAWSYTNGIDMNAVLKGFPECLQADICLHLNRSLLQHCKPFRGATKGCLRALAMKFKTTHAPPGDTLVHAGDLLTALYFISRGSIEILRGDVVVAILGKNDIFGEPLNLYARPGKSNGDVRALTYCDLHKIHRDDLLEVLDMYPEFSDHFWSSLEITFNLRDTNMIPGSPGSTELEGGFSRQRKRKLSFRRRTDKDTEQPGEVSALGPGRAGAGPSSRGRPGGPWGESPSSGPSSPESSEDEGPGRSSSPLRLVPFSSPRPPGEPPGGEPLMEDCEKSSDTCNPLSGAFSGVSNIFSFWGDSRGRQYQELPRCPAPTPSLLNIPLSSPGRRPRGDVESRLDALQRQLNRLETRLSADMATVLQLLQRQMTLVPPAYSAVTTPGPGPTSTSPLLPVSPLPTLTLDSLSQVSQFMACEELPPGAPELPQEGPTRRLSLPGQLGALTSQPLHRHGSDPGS

SMILES | hERG current change (%, negative = inhibition) at 10uM
Cc1ccnc(SCc2cc(=O)c(OC(=O)c3ccco3)co2)n1 | 4.97%
CCOc1cc(S(=O)(=O)N(CC)CC)ccc1Br | -11.8%
CCC(=O)c1ccc(OCC(=O)N(Cc2nnc(-c3ccccc3Cl)o2)C2CC2)cc1 | -67.2%
Cc1nc2ccccc2cc1C(=O)N/N=C/c1cccs1 | -6.93%
CCCOc1ccc(C2=CSC3=NCCN23)cc1.Cl | -28.3%
CC(=O)OC1COC(n2c(O)c(N=NC(N)=S)c3ccccc32)C(OC(C)=O)C1OC(C)=O (stereo not drawn) | 15.8%
CCOC(=O)CNS(=O)(=O)c1cc(-c2nn(C)c(=O)c3ccccc23)ccc1C | -52.8%
Cc1ccc(C(=O)N/N=C\c2ccc(OC(=O)c3cccc(F)c3)cc2)cn1 | 11%
Nc1[nH]n2c(=O)cc(-c3ccccc3)nc2c1N=Nc1ccccc1 | 11%
COC(=O)c1cc2c(ccn2C)n1C | 19.5%
O=C(NCCCn1ccnc1)/C(=C/c1cccs1)NC(=O)c1ccco1 | -50.8%
Cc1cccc(-n2cc(CNCCN3CCOC3=O)c(-c3cccc(F)c3)n2)c1 | -16.4%
COc1cc(/C=C/c2ccc3cccc(OC)c3n2)c(O)c([N+](=O)[O-])c1 | 9.97%
O=S1OC(c2ccccc2)c2cc(Cl)ccc21 (stereo not drawn) | 11%
CCC(C)N(CCNC(=O)c1ccc2c(c1)NC(=O)c1ccccc1S2)C1CCCCC1 (stereo not drawn) | -66.4%
COCCN(C(=O)c1csnn1)C(C(=O)NC1CCCC1)c1ccccc1 (stereo not drawn) | 3.23%
COc1ccccc1-c1cc(C(=O)NC(C)c2ccccc2)no1 (stereo not drawn) | 9.56%
C=CCSc1nnc(-c2ccccc2N=Cc2c(C)[nH]n(-c3ccccc3)c2=O)c(=O)[nH]1 | -26.5%
Cc1cc(C=O)c(C)n1-c1ccc(Oc2ccc([N+](=O)[O-])cn2)cc1 | -56.7%
O=C(Cc1ccc([N+](=O)[O-])cc1)N/N=C/c1cccnc1 | -9.63%
CC(=O)c1cc(F)c(N2CCN(c3ccc([N+](=O)[O-])cc3F)CC2)cc1C | -12.3%

SMILES | hERG current change (%, negative = inhibition) at 10uM
CCSc1nnc2c(n1)OC1(CCCC1)Nc1ccccc1-2 | 2.61%
Cc1cc(-n2cnnn2)cc(C)c1S(=O)(=O)NCCOc1ccccc1 | -38.5%
CC(=O)c1c(C)oc2c1cc(NS(=O)(=O)c1ccc(C(=O)O)cc1)c1ccccc12 | 14.3%
Cc1ccc(NS(=O)(=O)c2ccc(C3CCCCC3)cc2)cc1 | -10.3%
COc1ccc(/C=C/c2nc(-c3ccccc3O)n(-c3ccccc3)n2)cc1 | -2.17%
COc1ccc(C(=O)Nc2ccc(-c3nnn(CC(=O)N4CCN(C(=O)c5ccco5)CC4)n3)cc2)cc1 | 7.09%
Oc1ccc(Cl)cc1CNCc1ccc(Cl)cc1 | -3.68%
Cc1ccc(OCC(=O)Nc2oc(-c3ccccc3)c(-c3ccccc3)c2C#N)cc1 | 17.7%
O=C(CSc1nc(O)c(Cc2ccccc2)c(=O)[nH]1)Nc1ccccc1 | 8.28%
O=C(c1sc2ccccc2c1Cl)N1CCN(c2ccccn2)CC1 | -68.7%
COc1ccc(/C=N/N2C(=O)C3C4C=CC(C4)C3C2=O)cc1[N+](=O)[O-] (stereo not drawn) | -6.14%
Nc1c(C(=O)CSc2nnc(Nc3ccc(F)cc3)s2)c(=O)[nH]c(=O)n1C1CC1 | 0.202%
CCS(=O)(=O)N1CCCC(C(=O)c2ccc(OC)cc2C)C1 (stereo not drawn) | 28.9%
Cn1c(=O)n(C)c2cc([N+](=O)[O-])c(N3CCNCC3)cc21 | 5.58%
Cc1ccc(NC(=O)C(=O)NCCN2CCN(S(C)(=O)=O)CC2)cc1 | 19.6%
Cc1ccc(-c2n[nH]c(=O)c3ccccc23)cc1S(=O)(=O)NC(C)(C)C | 13.6%
Cc1ccc(S(=O)(=O)N(C)C)cc1NC(=O)COC(=O)CCC1CCCCC1 | 2.99%
Cc1ccc(C(c2nnnn2Cc2ccccc2)N2CC=C(c3ccc(F)cc3)CC2)cc1 (stereo not drawn) | 11.5%
CC1CC(C)CN(S(=O)(=O)N2CCCC(C(=O)NCCCN3CCCCC3C)C2)C1 (stereo not drawn) | -9.36%
COc1ccc(S(=O)(=O)N(C)CC(=O)NCc2ccc3c(c2)OCO3)cc1 | -8.31%
CCOC(=O)c1sc(Nc2ccc(Br)cc2)nc1C | 13.7%

SMILES | hERG current change (%, negative = inhibition) at 10uM
COc1cc2c(cc1OC)C(C1C(=O)CCCC1=O)N(C(=O)CCl)CC2 (stereo not drawn) | 14.1%
Cn1c(=O)c(=O)n(C)c2cc(S(=O)(=O)NCCOc3ccccc3Cl)ccc21 | 1.26%
CCCc1cc(=O)oc2cc(C)c3c(C)coc3c12 | 5.51%
OC1(c2cccs2)CN(c2ccc(Br)cc2)C2=[N+]1CCCS2.[Br-] (stereo not drawn) | -72.1%
O=C(NC1CCCCC1)C(c1ccncc1)N(Cc1ccccc1)C(=O)c1ccc(-c2ccccc2)[nH]1 (stereo not drawn) | 4.6%
COc1ccc(-c2nnn(Cc3nc(N)nc(N4CCOCC4)n3)n2)cc1OC | -0.202%
CNC(=S)Nc1cccc(S(=O)(=O)NC2=NCCC2)c1 | -7.6%
COc1ccc(CC(=O)N2CCC(Nc3nc4ccccc4n3Cc3ccc(F)cc3)CC2)cc1 | -71.7%
CCCn1c2ccccc2c2cnn(CC(=O)NC3CCCCC3C)c(=O)c21 (stereo not drawn) | 11.7%
COc1ccc(C2Nc3ccccc3C(=O)N2Cc2ccccc2)cc1Cn1nnc2ccccc21 (stereo not drawn) | -25.1%
CCOc1ccccc1CN1CCN(Cc2cccc3nonc23)CC1CCO (stereo not drawn) | -73.3%
Cc1cc(C)n2nc(CCc3ccccc3)nc2n1 | -12.8%
COc1cc(C(=O)NCc2nnc(SCC(=O)N3CCOCC3)o2)cc(OC)c1OC | 17.2%
CCN1CCCC1CN(Cc1cc2ccc(C)cc2[nH]c1=O)C(=S)Nc1ccc(F)cc1 (stereo not drawn) | -78.5%
CCOc1ccc(/C=C/C(=O)N(C)CC(=O)Nc2cccc(F)c2)cc1OCC | 10.6%
O=C(CCn1c(=O)[nH]c2ccsc2c1=O)Nc1ccc(F)c(F)c1 | 21%
CCOc1ccc(NCc2cccn2-c2nnc(N3CCC(C(=O)NCCCN4C(C)CCCC4C)CC3)s2)cc1 (stereo not drawn) | -69.3%
Cc1ccc(NC(=O)[C@@H]2CCCN2C(=O)c2cccs2)cc1S(=O)(=O)N1CCCCC1 | -63.9%
CCC1(c2ccccc2)NC(=S)N(c2ccc(C)cc2)N1 (stereo not drawn) | 22%
CCN(C(=S)Nc1ccc(OC(F)F)cc1)C1CCCCC1 | -22.8%
Cc1ccc(S(=O)(=O)Cc2ccc(C(=O)NCCCN3CCN(C)CC3)o2)cc1 | 15.6%

SMILES | hERG current change (%, negative = inhibition) at 10uM
O=C(Oc1ccc(/C=N/Nc2nc(N3CCCCC3)nc(N3CCCCC3)n2)cc1)c1ccco1 | -9.1%
Cc1[nH]c(C)c(S(=O)(=O)N2CCN(c3ccc(Cl)cc3)CC2)c1C(=O)N1CCCC1 | -66.4%
COC(=O)C1=C(O)/C(=C\c2ccc(CNC(=O)C(=O)Nc3ccc(C)c(C)c3)o2)N=C1C | -17.8%
Cc1cc(C)nc(NS(=O)(=O)c2cccs2)c1 | 3.36%
Cc1ccc(N2C(=O)C(CC(=O)Nc3cccc(F)c3)N(C3CC3)C2=O)cc1 (stereo not drawn) | -7.13%
CC1CCN(C(=S)Nc2ccc3nc4n(c(=O)c3c2)CCCCC4)CC1 | -55.2%
COc1ccccc1N1CCN(C(=O)C(C)CS(=O)(=O)c2ccc3c(c2)NC(=O)CS3)CC1 (stereo not drawn) | 4.07%
Cc1oc2c(C)c3oc(=O)c(CCC(=O)NCCCn4ccnc4)c(C)c3cc2c1C | -35.9%
CC1(C)Cc2cccc(OCC(=O)NCc3cccs3)c2O1 | -0.101%
CCN1CCN(c2cc(C)c3cc(NC(=S)N(CC)CC)ccc3n2)CC1 | -43.9%
Cc1cccc(CN2CCN(C3CCCC3)C(CCO)C2)n1 (stereo not drawn) | 3.1%
CO/N=C(\Cn1ncc(N2CCCC2)c(Br)c1=O)c1ccc(Cl)cc1 | -57.5%
O=[N+]([O-])c1cc(/C=N/n2cnnc2)ccc1N1CCCC1 | -38.7%
COC(=O)C1=C(C)N(Cc2ccccc2)C(=NCCc2cccnc2)N[C@H]1c1ccccc1 | -63%
CCN(c1ccccc1)S(=O)(=O)c1cccc(C(=O)NCC(c2cccs2)N2CCOCC2)c1 (stereo not drawn) | -18.7%
Cc1nc2sc(C(c3ccc(F)cc3)N3CCOCC3)c(O)n2n1 (stereo not drawn) | 9.62%
COc1ccc2nc(NC(=O)[C@@H]3CCCN3C(=O)c3cccs3)sc2c1 | -56.4%
COCCCN(CC(=O)O)S(=O)(=O)c1cccc(Cl)c1 | 16.3%
COc1ccc(C(=O)N2CCN(c3cccc(Cl)c3)CC2)cc1S(=O)(=O)NC1CC1 | -63.5%
COc1ccc(NC(=S)NCc2ccc3c(c2)cc(C)n3C)cc1 | 5.5%
CCC(C)C(NC(=O)C1CCC(C)CC1)C(=O)NCCc1ccc(S(N)(=O)=O)cc1 (stereo not drawn) | 4.32%
